Bioassay records (PubChem BioAssay)
This is one part of a sample in which hits are shown more often than they occur.
TbPYK inhibitor: qHTS of Trypanosoma Brucei Inhibitors; 410,000 compounds, 0.12% hits; TbPYK enzyme, Kinase-Glo Plus ATP luminescence, 45 min; Potency, µM (series often up to 76.8 µM), inactives show at the highest dose activity, negative = inhibition, usual class: inhibitors; AID 624173, 2012; pyruvate kinase (Trypanosoma brucei), Q57TT1; also: potency is read from the fitted curve at half-maximal effect; % is scaled to controls: 0 for no effect and ±100 for the full control effect; nearly all actives have a fitted effect of over 50% in size
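ADP (130 uM final) triggers the TbPYK reaction after compound addition; incubation is 45 min at room temperature. Kinase-Glo Plus is then added and luminescence imaged. Normalized data are fitted to concentration-effect curves.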
RE007 growth inh: qHTS Assay for Inhibitors of the HIV-1 protein Vpr; Potency, µM (highest dose often 92.2 µM), inactives show at the top dose activity change, negative = less growth, hits mostly inhibitors; AID 651644, 2012; 360,000 compounds, 0.21% hits; S. pombe RE007 Vpr strain, BacTiter-Glo ATP luminescence, 24 h; active = well fitted falling curve with a large enough effect; inconclusive = small, poorly fitted or top-dose-only effect; inactive = no such curve, though single readings can be large or run the other way; also: potency is read from the fitted curve at half-maximal effect; % is scaled to controls: 0 for no effect and ±100 for the full control effect; nearly all actives have a fitted effect of over 50% in size
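Fission yeast RE007 carrying one integrated HIV-1 vpr copy, seeded at OD 0.01 in PMG+AL medium with 23 nL pinned compound. Grown 24 h at 30 degrees; viability read by BacTiter-Glo luminescence after 5 min.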
LmPK inh: qHTS Assay for Inhibitors of Leishmania Mexicana Pyruvate Kinase (LmPK); Q27686; purified LmPK, Kinase-Glo ATP luminescence, 1 h; Potency, µM (doses to about 57.5 µM), for inactives: at the top dose activity change, negative = inhibition, most hits filed as inhibitors; 290,000 compounds, 0.37% hits; AID 1721, 2009; also: potency is read from the fitted curve at half-maximal effect; % is scaled to controls: 0 for no effect and ±100 for the full control effect
Target sequence (Q27686 whole entry, looked up): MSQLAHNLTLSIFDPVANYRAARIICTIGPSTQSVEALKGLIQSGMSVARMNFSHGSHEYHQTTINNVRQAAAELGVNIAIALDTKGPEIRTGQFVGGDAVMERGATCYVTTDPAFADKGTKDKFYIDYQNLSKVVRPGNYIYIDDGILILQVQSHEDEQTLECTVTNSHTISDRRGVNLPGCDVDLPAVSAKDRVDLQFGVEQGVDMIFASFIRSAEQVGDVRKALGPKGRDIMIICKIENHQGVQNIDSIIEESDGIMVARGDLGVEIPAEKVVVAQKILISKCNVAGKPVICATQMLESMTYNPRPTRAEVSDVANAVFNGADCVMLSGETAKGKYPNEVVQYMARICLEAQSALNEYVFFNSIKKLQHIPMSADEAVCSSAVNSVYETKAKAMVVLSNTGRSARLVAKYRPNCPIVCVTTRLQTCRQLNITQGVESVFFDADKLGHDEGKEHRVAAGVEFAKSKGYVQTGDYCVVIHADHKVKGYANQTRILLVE
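Kinase-Glo luminescence read after 1 h RT reaction of 0.1 nM LmPK with 0.5 mM PEP and 0.1 mM ADP. Activity scaled between uninhibited and enzyme-free controls.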
CHX counter: Cycloheximide Counterscreen for Small Molecule Inhibitors of Shiga Toxin. cell reporter, cycloheximide protein synthesis inhibition counterscreen. max response, %. 300,000 compounds, 12% hits. AID 2314, 2010; in the data active = max response mostly above about 13%, no sharp cut-off; inactive = mostly below about 14%; also: read at 38.3 µM for the half of the compounds with a filed dose; 0% is about no effect
Shiga toxin inh: A qHTS for Small Molecule Inhibitors of Shiga Toxin; Vero cells, Shiga toxin protein synthesis inhibition reporter; 290,000 compounds, 9.2% hits; inhibition, % at 38.7 µM; in the data active = inhibition mostly above about 28%, no sharp cut-off; inactive = mostly below about 43%; also: 0% is about no effect
FBPA Giardia inh: qHTS Assay for Inhibitors of Fructose-1,6-bisphosphate Aldolase from Giardia Lamblia | A8B2U2 | purified Giardia FBPA | Potency, µM (highest dose often 59.6 µM), for the others: top-dose activity, negative = inhibition, most hits filed as inhibitors | 290,000 compounds, 0.71% hits | AID 2451, 2010; also: potency is read from the fitted curve at half-maximal effect; % is scaled to controls: 0 for no effect and ±100 for the full control effect; nearly all actives have a fitted effect of over 55% in size
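Giardia FBPA (40 nM reagent) was preincubated 10 min at RT with compound (up to 57.5 uM final), then substrate plus GAPDH/TPI/NAD/arsenate coupling system with diaphorase/resazurin was added; resorufin fluorescence (525/598 nm) was read after 20 min.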
The depositor's hits bear a star; ? = inconclusive; / = no result shown; [ ] = another dose, or the depositor's remark. Unless noted, calls follow the shape of the dose curve; as a rule, active = well fitted curve in the direction sought with a large enough effect; inconclusive = small, poorly fitted or top-dose-only effect, or another doubt; inactive = no such curve, though single readings can be large; an effect the other way counts as inactive or inconclusive.

SMILES | TbPYK inhibitor | RE007 growth inh | LmPK inh | CHX counter | Shiga toxin inh | FBPA Giardia inh
COc1ccc(-c2cn3c(n2)sc2cc(C(=O)NCCCN4CCCCCC4)ccc23)cc1 | 3% | / | / | / | / | /
COc1ccc(NC(=O)C(c2ccccc2)c2ccccc2)cn1 | -6% | 6% | 5% | -3 | 31 | -3%
O=C1CSC(=O)N1CC(O)COc1ccc(Cl)cc1 (stereo unspecified) | 2% | 12% | -1% | 39* | 86* | 8%
O=C(/C=C/c1ccco1)Nc1ccc(Oc2ccc(Cl)cc2)cc1 | -4% | ? | 0% | -3 | 0 | -8%
NC(=O)c1ccccc1NC(=O)Nc1ccc(F)c(Cl)c1 | -3% | -1% | -12% | 42* | 56* | 0%
Cc1occc1-c1nnc(SCC(=O)c2ccc(Cl)cc2)n1CC1CCCO1 (stereo unspecified) | -20% | 8% | 0% | 2 | 37 | -10%
CCCCOC(=O)c1ccc(-c2ccc(/C=N/NC(=S)NCC)o2)cc1 | -3% | 8% | -5% | 6 | 39 | -9%
Oc1ccccc1-c1n[nH]c(-c2ccccc2O)n1 | 8% | ? | / | / | / | /
Nc1ccccc1-c1nc2ccccc2[nH]c1=O | 0% | -6% | -1% | 58* | 80* | 14%
O=C(Nc1ccc(Cl)c(Cl)c1)c1csc(-c2ccccc2)n1 | 5% | 6% | -1% | -2 | -4 | 1%
CCOc1ccc(-c2nnc(N(CC)C(=O)C3CCC3)s2)cc1 | -7% | -3% | 0% | 28* | 53* | -5%
O=C(Nc1cccnc1)c1ccc2ccccc2c1O | 0% | ? | -8% | 33* | 39* | -30%
Cc1cn2c(=O)cc(COc3ccc(NC(=O)c4ccc(C(C)(C)C)cc4)cc3)nc2s1 | 4% | / | / | / | / | /
O=C(CCCOc1ccc(Cl)cc1Cl)Nc1ccncc1 | -8% | -4% | 0% | 15* | 25 | -7%
CN(C)c1cccc(C(=O)NC2CCCCCC2)c1 | -4% | -25% | -2% | 40* | 43* | -15%
Cc1[nH]n(C)c(=O)c1[N+](=O)[O-] | 1% | 24% | -3% | -1 | -6 | -11%
COc1ccc2nc(/C=N/NC(=O)[C@@H]3CCCN3C(=O)OC(C)(C)C)ccc2c1 | 2% | 16% | -2% | 46* | 76* | -11%
CCN(Cc1ccncc1)C(=O)c1cc(COc2ccc(OC)cc2Cl)on1 | -2% | 15% | -8% | 42* | 99* | /
O=C(O)c1ccc(C2Nc3ccccc3-c3nnc(SCc4ccc(Cl)cc4)nc3O2)cc1 (stereo unspecified) | -1% | / | / | / | / | /
Cc1cc2cc(CCNC(=O)c3cccs3)c(=O)[nH]c2cc1C | -1% | 10% | 1% | 31* | 54* | 4%
O=[N+]([O-])c1cccc(/C=N/N2CCN(Cc3ccccc3)CC2)c1 | -4% | -15% | 3% | 27* | 83* | 4%
CCN(CC)c1ccc(C(=O)NCc2ccc3c(c2)CCN3C(=O)c2ccc(F)cc2)cc1 | -8% | / | / | / | / | /
COc1ccc(-c2noc(CSc3nc(N)cc(=O)[nH]3)n2)cc1 | -11% | -3% | -1% | 8.0* | 33 | 1%
CCn1c(=O)c2cc(C(=O)NCCC(C)C)sc2c2ccccc21 | 2% | -4% | 1% | -2 | -3 | 1%
Fc1cccc(-c2csc(-c3ccno3)n2)c1 | -14% | -21% | 0% | 25* | 38* | -1%
SMILES | TbPYK inhibitor | RE007 growth inh | LmPK inh | CHX counter | Shiga toxin inh | FBPA Giardia inh
N#C/C(=N\Nc1ccccc1)C(=N)N1CCOCC1 | 2% | 2% | -6% | 30* | 41* | -6%
Cc1ccc(-c2noc(C3CCCN(C(=O)c4ccc(Cl)cc4)C3)n2)o1 (stereo unspecified) | 5% | 3% | 0% | 36* | 37 | 7%
CC(C)c1nc2cc(C(=O)NC(c3cccnc3)C(F)(F)F)ccc2o1 (stereo unspecified) | -7% | 10% | -8% | 18* | 24 | /
O=C(Nc1ccc2c(c1)OCO2)c1cncc(Br)c1 | 0% | -11% | -5% | 32* | 66* | 5%
CCN(C(=O)CSc1nc2ccccc2c2nc(CCn3c(C)nc4ccccc43)nn12)c1cccc(C)c1 | 3% | / | / | / | / | /
Cc1ccc(-n2c(-c3ccc(Br)cc3)nc3c(cnn3-c3ccccc3)c2=O)cc1 | -7% | / | / | / | / | /
CCC(Sc1ncc(S(=O)(=O)c2ccc(C)cc2)c(=O)[nH]1)C(=O)Nc1cc(C)ccc1C (stereo unspecified) | 6% | / | / | / | / | /
O=C(NCCc1nnc2ccc(SCC(=O)N3CCCC3)nn12)c1ccccc1 | 3% | -9% | 6% | -2 | -10 | 3%
COc1ccc(NC(=O)CSCC(=O)N2CCN(C(=O)c3ccco3)CC2)cc1 | -1% | -4% | / | / | / | /
Cc1ccc2oc(-c3ccccc3)c(C(=O)O)c(=O)c2c1 | 2% | ? | -4% | 44* | 80* | -1%
COc1cc(/C=N/Nc2ccccc2[N+](=O)[O-])ccc1OC(=O)c1ccccc1F | -9% | -1% | -2% | 31* | 45* | 2%
Cc1cccc(SC2CCN(C(=O)C3CCC(=O)N(C4CC4)C3)CC2)c1 (stereo unspecified) | 2% | -2% | 8% | 9 | -6 | 6%
CCn1c(C)nc2cc(C(=O)NNC(=S)Nc3ccc(C)cc3)ccc21 | -27% | -13% | -2% | 12 | 25 | 9%
CCOC(=O)C1(Cc2cccc(Cl)c2)CCCN(C(=O)CCNC(C)=O)C1 (stereo unspecified) | 2% | 0% | -5% | 1 | 8 | 2%
COc1cccc(-c2nc(-c3ccc(NC(=O)c4ccncc4)cc3)no2)c1 | / | 14%[3.69 µM] | -5% | -1 | 51 | 4%
O=C(N/N=C/c1ccccc1)c1ccc2c(c1)OCO2 | -2% | -9% | -8% | 25 | 24 | -6%
O=C(CCCn1c(=O)c2cccn2c2cccnc21)Nc1ccccc1C(F)(F)F | -2% | / | / | / | / | /
Oc1c(CN2CCCCC2)cc(COCc2ccccc2)c2cccnc12 | -9% | ? | 6% | 17* | 34 | 5%
O=C(Nc1ccc(Cl)cc1[N+](=O)[O-])c1ccc2c(c1)OCCO2 | 2% | 4% | -1% | 40* | 67* | 3%
CCOC(=O)C1=Nc2ccccc2/C1=C\c1c(O)n(C)c(=O)n(C)c1=O | -7% | 6% | -2% | -2 | 3 | -13%
O=c1cnnc(N/N=C/c2cccs2)[nH]1 | -8% | 21% | 2% | 1 | -6 | ?
COc1ccc(C(=O)OCC(=O)c2ccc(C3CCCCC3)cc2)cc1 | -2% | -4% | 3% | 13* | 7 | -9%
